The text below walks through data of PubChem BioAssay (NCI).

The panel holds about 83,000 compounds, 20% with a hit somewhere; the sample as a whole holds those more often.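 A percent growth of 40 corresponds to 60% growth inhibition; 0 means no net growth; -100 means all cells died. Active threshold: below 10.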 Activity calls are given as the source filed them.

The subject of this experiment is UACC-257 melanoma. Kind of experiment: NCI-60 one-dose screen, 48 h (100 = growth as untreated, 0 = no growth, -100 = all killed). The following applies: 10 µM unless noted.
`COc1ccc2ncccc2c1Cc1c(OC)ccc2ncccc12`: the growth was 68.2% (inactive).
As for `COc1cc(C2CC(C3C(=O)N(C)C(=O)N(C)C3=O)=NN2c2cc(Cl)cc(Cl)c2)cc(OC)c1OC` (centres undefined), the figure is 74.2% (inactive); as for `Cc1sc2nc(NCc3ccccc3)[nH]c(=O)c2c1C`, 73% (inactive); as for `Cc1cc2c(cc1C)[n+](Cc1ccc3ccccc3n1)cn2Cc1ccc2ccccc2n1`, -16.6% (active).
On to `COc1cc(/C=C2\CN(S(=O)(=O)c3ccc(C)cc3)C/C(=C\c3cc(CN4CCOCC4)c(O)c(OC)c3)C2=O)cc(CN2CCOCC2)c1O`, for which the growth was -28.6% (active).
As for `O=C1NCCc2c1noc2-c1ccccc1`, the growth was 101% (inactive).
For `C[C@]12CCC(=O)C=C1CC[C@H]1[C@@H]3C[C@@H](O)[C@](O)(C(=O)CO)[C@@]3(C)C[C@H](O)[C@@]12F` the value was 82.1% (inactive).
Consider `C/C(=C\CCc1ccsc1)CC/C=C(\C)CCCN1CCSCC1`, for which the growth is 94.6% (inactive).
As for `COC(=O)Nc1ccc2ccc3c(NC(=O)OC)ccc4ccc1c2c43` (tested in a mixture with another compound), the figure is 71.7% (inactive); as for `O=C(Nc1nc2c(C(F)(F)F)cccc2s1)c1cc(Cl)ccc1O`, -23.7% (active).
`COc1cc(C2=NN(C=O)C(c3cccc(Nc4ccnc5cc(Cl)ccc45)c3)C2)cc(OC)c1OC` (centres undefined): the growth is 73.2% (inactive).
Consider `COc1cccc(-c2nc(-c3ccc(N)cc3)co2)c1`, for which the growth is 93.1% (inactive).
As for `C[C@@H]1[C@H]2[C@H](C=C3[C@@H]4CC[C@H]5Cc6nc7c(nc6C[C@]5(C)[C@H]4C[C@@H](O)[C@@]32C)C[C@@H]2CC[C@H]3C4=C[C@@H]5O[C@@]6(CC[C@](C)(CO)O6)[C@@H](C)[C@@]5(O)[C@@]4(C)[C@H](O)C[C@@H]3[C@@]2(C)C7)O[C@]12CCC(C)(C)O2`, the figure is 26.6% (inactive); as for `O=C(CNC(=O)c1cccc2ccccc12)Nc1ccccc1Oc1cccc(O)c1`, 45% [5 µM] (inactive).
On to `CCN(CC)CCNCC(=O)Oc1ccc(/C=C/C(=O)CC(=O)/C=C/c2ccc(OC(=O)CNCCN(CC)CC)c(OC)c2)cc1OC`, for which the growth is 53.7% (inactive).
On to `COc1ccc(-c2cc(-c3nnc(SCC(=O)Nc4ccc(C(C)=O)cc4)n3-c3ccccc3)c3ccccc3n2)cc1OC`, for which the growth was 87.1% (inactive).
As for `COc1ccc2c(c1)[n+](=O)c(C(=O)/C=C/c1cc(OC)c(OC)c(OC)c1)c(C)n2[O-]`, the figure is 80.5% (inactive).
As for `COc1ccc(-c2nc3sc4c(c3c(=O)[nH]2)CCCCCC4)cc1`, the figure is 64% (inactive); as for `CC(=O)Nc1c(Cl)cc2c(c1Cl)Cc1cc([N+](=O)[O-])ccc1-2`, 77.9% (inactive).
As for `CCN(CC)CCCCCCCNc1c2ccc(Cl)cc2nc2ccc(OC)cc12`, the figure is -84.3% (active); as for `COc1cc(/C=C/c2cc(/C=C/c3ccc(O)c(OC)c3)n(C(=O)c3ccc(Cl)cc3)n2)ccc1O`, 63.2% (inactive); as for `Cc1n(Cc2ccc3ccccc3c2)c2ccccc2[n+]1Cc1ccc2ccccc2c1`, -53.9% (active).
Consider `CCn1cnc(C[C@H](NC(=O)[C@H](CCCCNC(=O)Nc2cc(C(F)(F)F)cc(C(F)(F)F)c2)NC(=O)Nc2cc(C(F)(F)F)cc(C(F)(F)F)c2)C(=O)OC)c1`, for which the growth is -59.1% [100 µM] (active).
`O=C(Nc1cccc(-n2cc(-c3ccncc3)c(-c3cc(O)cc(Cl)c3)n2)c1)Nc1ccc(Cl)c(Cl)c1`: the growth is -70.7% (active).
For `Oc1ccc(/C=N/Nc2nc3ccccc3s2)c(O)c1` the value was 37.4% (inactive).
For `Cc1csc(C#Cc2cncc(O)c2)n1` the value was 98.5% (inactive).
As for `COc1cc(/C=C/C(=O)CC(=O)/C=C/c2ccc(OC(=O)CCNC34CC5CC(CC(C5)C3)C4)c(OC)c2)ccc1OC(=O)CCNC12CC3CC(CC(C3)C1)C2`, the figure is 73.9% (inactive); as for `N/C(=N\C(N)=N\c1nc2ccccc2s1)c1ccnc(Cl)c1`, 74.4% (inactive); as for `COc1ccc(NS(=O)(=O)N2CCCCC2)cc1`, 102% (inactive).
In the case of `C=C1CCC2C(C)(COC(=O)CC)C(OC(=O)CC)CCC2(C)C1C/C=C1/C(=O)OCC1OC(=O)CC` (centres undefined), the growth was 0.936% (active).
In the case of `Cc1[nH]ccc2cc3nc4ccccc4c3cc12`, the growth is 39.9% (inactive).
As for `CC(C)=CCCC(C)c1ccc(C)c2c1OCN(CC1CCNCC1)C2` (centres undefined), the figure is 24.6% (inactive); as for `COc1ccc2c(c1)sc1nc(-c3ccc(N(C)C)cc3)cn12`, 95.8% (inactive); as for `COc1cc(/C=C/C(=O)C(C(=O)/C=C/c2ccc(OC(=O)CCNc3nnc(C)s3)c(OC)c2)C(=O)CCNc2nnc(C)s2)ccc1OC(=O)CCNc1nnc(C)s1`, 46.5% (inactive).
